# Screening results from PubChem.
# Pol eta inh: qHTS for Inhibitors of Polymerase Eta | DNA polymerase eta (Homo sapiens), Q9Y253 | Potency, µM (top dose mostly 114 µM), inactives show at the highest dose activity change, negative = inhibition, usual class: inhibitors | recombinant Pol eta, fluorescent DNA replication assay | 390,000 tested, 1.2% active; also: % is scaled to controls: 0 for no effect and ±100 for the full control effect
#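 Pol eta (10 nM) was preincubated with compounds for 15 min at room temperature, after which fluorescent replication substrate (50 nM final) was added to start the reaction. Fluorescence was read kinetically at 0 and 10 min.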
# FEN1 inh-1: qHTS Assay for the Inhibitors of Human Flap endonuclease 1 (FEN1) | P39748 | Recombinant FEN1 flap cleavage, fluorescence, 15 min | Potency, µM (top dose mostly 114 µM), inactives show at the top dose activity change, negative = inhibition, usual class: inhibitors | 390,000 tested, 0.35% active; also: % is scaled to controls: 0 for no effect and ±100 for the full control effect; nearly all actives have a fitted effect of over 65% in size
#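 Quantitative HTS format: each compound was titrated, incubated with 10 nM nuclease for 15 min at room temperature, then challenged with flap substrate at 50 nM final. Signal change over 15 min gave concentration–effect curves.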
# Pol kappa inh: qHTS for Inhibitors of Polymerase Kappa | DNA polymerase kappa (Homo sapiens), Q9UBT6 | 400,000 tested, 0.53% active | Potency, µM (top dose mostly 107 µM), for inactives: top-dose activity, negative = inhibition, hits mostly inhibitors | purified Pol kappa, fluorescent DNA synthesis assay, 10 min; also: % is scaled to controls: 0 for no effect and ±100 for the full control effect
#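 Readout: fluorescence, taken kinetically at 0 and 10 min. Conditions: 10 nM Pol kappa, 15 min RT compound preincubation, 50 nM substrate final. Controls: enzyme-free buffer wells.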
# POLB inh: qHTS Assay for Inhibitors of DNA Polymerase Beta. Potency, µM (series often up to 114 µM), for the others: at the top dose activity change, negative = inhibition, usual class: inhibitors. Pol beta primer extension/strand displacement, fluorescence kinetic. 340,000 tested, 1.3% active; also: % is scaled to controls: 0 for no effect and ±100 for the full control effect
#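 Human Pol beta at 10 nM; strand-displacement substrate 50 nM final. Compound exposure 15 min at room temperature before start, reaction 10 min at room temperature.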
# WRN helicase inh: qHTS for Inhibitors of WRN Helicase; Bifunctional 3'-5' exonuclease/ATP-dependent helicase WRN (Homo sapiens), Q14191; WRN helicase unwinding, fluorescent forked duplex, kinetic; Potency, µM (doses to about 114 µM), for inactives: at the top dose activity change, negative = inhibition, actives largely listed as inhibitors; 360,000 tested, 0.46% active; AID 651768, 2012; also: % is scaled to controls: 0 for no effect and ±100 for the full control effect; nearly all actives have a fitted effect of over 55% in size
#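 WRN at 20 nM final was preincubated with compound for 15 min at room temperature; reaction started with 100 nM forked duplex oligonucleotide carrying fluorophore and quencher plus 2 mM ATP (final). Unwinding followed kinetically by red fluorescence (ex 525/em 598 nm).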
# Pol iota inh: qHTS for Inhibitors of Polymerase Iota | AID 588590, 2011 | Potency, µM (titrated, usually from 115 µM), for the others: top-dose activity, negative = inhibition, actives largely listed as inhibitors | 390,000 tested, 1% active | DNA polymerase iota (Homo sapiens), Q9UNA4 | Pol iota fluorescent replication assay, 10 min
# Target sequence (Q9UNA4 whole entry, looked up): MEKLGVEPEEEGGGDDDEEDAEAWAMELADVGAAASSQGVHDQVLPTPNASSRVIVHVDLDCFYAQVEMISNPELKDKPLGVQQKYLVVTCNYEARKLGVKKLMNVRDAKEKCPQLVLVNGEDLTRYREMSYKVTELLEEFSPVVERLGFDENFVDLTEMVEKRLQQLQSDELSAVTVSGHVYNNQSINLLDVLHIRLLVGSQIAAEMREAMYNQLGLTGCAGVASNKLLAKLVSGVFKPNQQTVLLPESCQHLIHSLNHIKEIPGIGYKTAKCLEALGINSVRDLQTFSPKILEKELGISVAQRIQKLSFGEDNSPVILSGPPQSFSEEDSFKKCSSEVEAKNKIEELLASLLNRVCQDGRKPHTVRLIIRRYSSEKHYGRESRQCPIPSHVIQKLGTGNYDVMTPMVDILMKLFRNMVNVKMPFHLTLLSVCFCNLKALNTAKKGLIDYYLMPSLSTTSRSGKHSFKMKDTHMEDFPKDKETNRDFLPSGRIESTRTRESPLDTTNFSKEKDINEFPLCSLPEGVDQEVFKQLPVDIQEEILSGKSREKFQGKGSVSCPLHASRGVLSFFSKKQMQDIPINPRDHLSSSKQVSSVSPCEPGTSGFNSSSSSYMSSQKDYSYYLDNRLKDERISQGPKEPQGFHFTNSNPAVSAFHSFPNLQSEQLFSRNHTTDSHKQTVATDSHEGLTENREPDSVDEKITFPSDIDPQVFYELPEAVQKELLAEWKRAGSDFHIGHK
#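 Pol iota at 10 nM preincubated 15 min with compounds at room temperature; reaction started with fluorescent substrate, 50 nM final. Fluorescence read kinetically at 0 and 10 min; buffer-only wells as negative control.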
# FEN1 inh-2: qHTS Assay for the Inhibitors of FEN1: Confirmatory Assay for Cherry-picked Compounds; shares compounds with FEN1 inh-1; FEN1 flap cleavage, TAMRA/BHQ2 fluorogenic DNA substrate; Potency, µM, usual class: inhibitors; 880 tested, 79% active; also: nearly all actives have a fitted effect of over 60% in size
# * hit, by the source's call; ? = inconclusive; / = not tested or not shown; [ ] = dose if it differs, or a comment. Hits are enriched below; roughly 2.4% of the tested compounds scored in any of these assays. Calls follow the shape of the dose curve; as a rule, active = well fitted curve in the direction sought with a large enough effect; inconclusive = small, poorly fitted or top-dose-only effect, or another doubt; inactive = no such curve, though single readings can be large; an effect the other way counts as inactive or inconclusive. Potency is read from the fitted curve at half-maximal effect.
SMILES,Pol eta inh,FEN1 inh-1,Pol kappa inh,POLB inh,WRN helicase inh,Pol iota inh,FEN1 inh-2
CC[C@H](C)[C@H](NC(=O)[C@H](CO)NC(=O)[C@H](CC(C)C)NC(=O)[C@H](CO)NC(=O)[C@@H]1CCCN1C(=O)[C@H](CC(N)=O)NC(=O)[C@@H](N)CC(=O)O)C(=O)N[C@@H](CC(=O)O)C(=O)N[C@@H](CC(C)C)C(=O)N[C@H](C(=O)N[C@@H](Cc1ccccc1)C(=O)N[C@@H](Cc1cnc[nH]1)C(=O)N[C@@H](CC(C)C)C(=O)N[C@@H](CC(C)C)C(=O)N[C@@H](CCCNC(=N)N)C(=O)N[C@H](C(=O)N[C@@H](CC(C)C)C(=O)N[C@@H](CC(C)C)C(=O)N[C@@H](CCC(=O)O)C(=O)N[C@@H](CC(C)C)C(=O)N[C@@H](C)C(=O)N[C@@H](CCCNC(=N)N)C(=O)N[C@H](C(=O)N[C@@H](CCC(N)=O)C(=O)N[C@@H](CO)C(=O)N[C@@H](CCC(N)=O)C(=O)N[C@@H](CCCNC(=N)N)C(=O)N[C@@H](CCC(=O)O)C(=O)N[C@@H](CCCNC(=N)N)C(=O)N[C@@H](C)C(=O)N[C@@H](CCC(=O)O)C(=O)N[C@@H](CCC(N)=O)C(=O)N[C@@H](CC(N)=O)C(=O)N[C@@H](CCCNC(=N)N)C(=O)N[C@H](C(=O)N[C@H](C(=O)N[C@@H](Cc1ccccc1)C(=O)N[C@@H](CC(=O)O)C(=O)N[C@@H](CO)C(=O)N[C@H](C(N)=O)C(C)C)[C@@H](C)CC)[C@@H](C)CC)[C@@H](C)O)[C@@H](C)O)[C@@H](C)O,/,/,10%[60.1 µM],/,/,/,/
COc1cc2c(Cc3ccccc3)cncc2cc1O,0%,2%,89µM*,/,-1%[11.6 µM],19%,?
CN1CCc2c(sc(/N=C/c3c[nH]c4ccccc34)c2C(N)=O)C1,4%,?,-19%,-26%,-24%[11.6 µM],60%,76*
c1ccc(-c2nc(-n3ccnc3)nc(-n3ccnc3)n2)cc1,?,?,-15%,-12%,27%,-1%,43*
Cc1ccc(S(=O)(=O)ON2C(=O)c3cccc4cccc(c34)C2=O)cc1,-10%,18µM*,8%,-11%,11%,13%,38*
CCn1c(SCC(=O)Nc2sc3c(c2C#N)CCCC3)nnc1-c1ccco1,-6%,-2%,10%,-2%,-3%,-1%,/
CC(=O)Nc1sc2c(c1-c1nc3ccccc3o1)CCN(C(C)C)C2,/,/,/,/,/,/,30*
CN1CCc2c(sc(/N=C/c3c[nH]c4ccccc34)c2C#N)C1,-18%,?,-16%,2%,-17%,95%,?
CCCNC(=O)c1ccc2c(=O)c(O)c(-c3cccc(Br)c3)[nH]c2c1,-16%,32µM*,-12%,-1%,3%[11.6 µM],?,38*
NN1C(=O)/C(=C2/Sc3ccccc3N2CCCS(=O)(=O)O)SC1=S,50µM*,35µM*,-35%,22µM*,-20%,?,?
CCN(CC)Cc1cc2[nH]c3c4ccc(Cl)cc4ncc3c2cc1OC,-13%,14µM*,?,50µM*,-34%,?,?
COc1cc(N(C)C)c(OC)cc1C=O,/,-2%,-26%,/,/,?,/
O=c1cc(-c2ccc(Cl)c(Cl)c2)[nH][nH]1,-11%,-5%,-7%,6%,-1%,-10%,/
COc1ccc(S(=O)(=O)N2CCN(C(=O)c3ccc([N+](=O)[O-])o3)CC2)cc1,?,0%,-18%,?,-5%[11.6 µM],?,76*
COc1ccc2c(c1)oc(=O)c1ccccc12,-21%,-5%,6%,0%,6%,4%,/
CN(C)S(=O)(=O)c1cccc(-c2nn(-c3ccccc3)cc2/C=C(\C#N)c2nc3ccccc3[nH]2)c1,-18%,-1%,-19%,-11%,-17%,30%,/
Cc1cc(/C=C2\Sc3ccccc3N2C)cc(C)[n+]1CC1CCCO1 (stereo unspecified),-18%,50µM*,?,?,?,29%,34*
Cc1ccc(-n2ncc3c(NCCC4=CCCCC4)ncnc32)cc1,-22%,0%,-13%[60.1 µM],10%,/,2%,/
CCN(CC)C(=O)Nc1cnc2ccccc2c1,3%,0%,-2%,?,6%,-6%,/
COc1ccc(CNc2ncnc3c2[nH]c2cc(OC)c(OC)cc23)cc1,?,35µM*,-38%,6.3µM*,-25%[57.1 µM],?,30*
O=C(NN=C1CCCC1)c1ccc(O)cc1O,11%,1%,-30%,0%,-1%[11.6 µM],?,43*
COC(=O)c1cc(C(=O)OC)cc(-n2c(C)cc(C=O)c2C)c1,-20%,1%,-7%,7%,-3%,65%,/
COC(=O)c1nc(NC(=O)c2ccc(Br)cc2)n[nH]1,-3%,1%,-12%,13%,-18%,-3%,/
Oc1ccc(Nc2nc(N3CCCC3)c3ccccc3n2)cc1,-4%,50µM*,?,45µM*,?,?,34*
O=C(OCC(=O)N1CCc2ccccc21)c1ccc([N+](=O)[O-])o1,?,?,-11%,/,14%,?,8.5*
SMILES,Pol eta inh,FEN1 inh-1,Pol kappa inh,POLB inh,WRN helicase inh,Pol iota inh,FEN1 inh-2
CC(C)[C@H](CO)Nc1nc(Nc2cccc(Cl)c2)c2ncn(C(C)C)c2n1,/,/,-13%[19.4 µM],/,/,/,/
CCCCN(CC)CCCNC(=O)c1cc2c(-c3ccc(OC)c(OC)c3)nn(C)c2s1,?,35µM*,-23%,3.5µM*,-29%,?,34*
NCCCC[C@H](NC(=O)[C@@H](Cc1ccccc1)NC(=O)[C@H](Cc1c[nH]c2ccccc12)NC(=O)[C@@H](CCCCN)NC(=O)[C@@H](Cc1c[nH]c2ccccc12)NC(=O)[C@@H](N)Cc1cnc[nH]1)C(N)=O,/,/,9%[60.1 µM],/,/,/,/
CCN(CC)CCN1C(=O)c2cccc3cc(N)cc(c23)C1=O,-15%,50µM*,?,?,13%[11.6 µM],?,?
CCOC(=O)c1cc(NC(=O)/C=C\C(=O)O)ccc1Cl,-13%,10%,6%,0%,4%,78%,/
O=C(Nc1ccccc1C(=O)NC1CC1)c1ccc([N+](=O)[O-])o1,32µM*,-14%,-35%,/,-35%,50µM*,?
CN(c1ccccc1)c1nc(C#N)nc(N2CCOCC2)n1,/,6%,0%,/,/,11%,/
CN(C)CCc1cc2c(c3c1ccc1ccccc13)OCO2,-24%,?,?,20µM*,-5%,?,21*
CN(C)c1ccc(-c2cc(NCc3cccnc3)ncn2)cc1,/,/,-11%[60.1 µM],/,/,/,/
COc1ccccc1NC(=O)N1CC(=O)Nc2sc3c(c2C1c1ccccc1)CCCC3 (stereo unspecified),-12%,13%,?,0%,/,1%,/
O=[N+]([O-])c1cc(-n2cccc2)ccc1N1CCOCC1,-19%,-8%,0%,7%,-5%,159%,/
CN(C)c1cccc(-c2nnc(SCC(=O)NCc3ccco3)n2C)c1,/,-19%,-2%,/,/,-1%,/
